Records with an inconclusive call do not appear. Calls of active or inactive are those of the source. How the source made its calls: active means hit-call score of the fitted dose curve at least 0.9, where 1 is the maximum; inconclusive means response in the unintended direction; inactive means score below 0.9.

Chain of human Peroxisome Proliferator-activated Receptor alpha (PPARa), PPARA (gene 5465) (Q07869 whole entry, looked up): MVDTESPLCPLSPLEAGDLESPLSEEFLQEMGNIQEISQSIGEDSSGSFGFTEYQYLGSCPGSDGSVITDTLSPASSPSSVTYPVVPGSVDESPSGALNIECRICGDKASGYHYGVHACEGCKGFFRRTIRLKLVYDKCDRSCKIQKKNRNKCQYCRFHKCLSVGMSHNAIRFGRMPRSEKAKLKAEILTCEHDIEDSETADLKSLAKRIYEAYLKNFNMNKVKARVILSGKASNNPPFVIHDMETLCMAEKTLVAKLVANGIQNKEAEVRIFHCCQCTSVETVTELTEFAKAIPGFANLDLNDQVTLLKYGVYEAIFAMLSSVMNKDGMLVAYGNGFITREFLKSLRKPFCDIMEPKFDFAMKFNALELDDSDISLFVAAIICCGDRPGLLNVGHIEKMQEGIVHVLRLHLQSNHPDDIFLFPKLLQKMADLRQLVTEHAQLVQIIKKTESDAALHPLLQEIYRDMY

The target of this assay is human Peroxisome Proliferator-activated Receptor alpha (PPARa), PPARA (gene 5465) (UniProt Q07869). The assay can be described thus: ATG_PPARa_TRANS: Attagene TRANS-FACTORIAL HepG2 Assay for human Peroxisome Proliferator-activated Receptor alpha (PPARa) (AID 2283001). The procedure:
ATG_TRANS is a cell-based, multiplexed-readout assay that uses HepG2, a human liver cell line, with measurements taken at 24 hours after chemical dosing in a 24-well plate.ATG_PPARa_TRANS is one of 30 assay component(s) measured or calculated from the ATG_TRANS assay. It is designed to make measurements of mRNA induction, a form of inducible reporter, as detected with fluorescence intensity signals by Reverse transcription polymerase chain reaction (RT-PCR) and Capillary electrophoresis technology.Data from the assay component ATG_PPARa_TRANS was analyzed into 1 assay endpoint. This assay endpoint, ATG_PPARa_TRANS, was analyzed in the positive analysis fitting direction relative to DMSO as the negative control and baseline of activity. Using a type of inducible reporter, measures of mRNA for gain-of-signal activity can be used to understand the reporter gene at the transcription factor-level as they relate to the gene PPARA. Furthermore, this assay endpoint can be referred to as a primary readout, because this assay has produced multiple assay endpoints where this one serves a reporter gene function. To generalize the intended target to other relatable targets, this assay endpoint is annotated to the nuclear receptor intended target family, where the subfamily is non-steroidal.
Human liver HepG2 cells are transiently transfected with multiple reporter transcription units (MRTUs) in 6-well plates using FuGene 6 reagent (Roche; 3 ml FuGene/1 mg DNA). The MRTU constructs are regulated by a cis-regulating element (promoter). […] A major difference between the CIS and TRANS system is that in CIS activities of endogenous TFs are measured, whereas the TRANS assay evaluates changes in activities of exogenous, chimeric NR-Gal4 proteins. […] At the end of 24 hour incubation, total RNA was isolated using TriZol reagent (Invitrogen). The isolated RNA is then reverse-transcribed using oligo(dT) primer and Mo-MLV reverse transcriptase (Invitrogen) with DNAse I (Ambion) treatment for 30 min. The one-tenth of the produced cDNA was amplified by PCR using Taq DNA polymerase (Invitrogen) and two reporter sequence-specific primers. The PCR products were fluorescently labeled by primer extension with 6-arboxyfluorescein (6-FAM) 5'-labeled reporter sequence-specific primer (2 min at 95 C, 20 s at 68 C and 10 min at 72 C) and these products were digested with 5U of HpaI (New England Biolabs) for 2h at 37 C. The fragments were purified using Qiaquick PCR columns (Qiagen), analyzed on an ABI 3130xL genetic analyzer (Applied Biosystems) with peak positions identified by using a set of X-rhodamine (ROX)-labeled MapMarker1000 molecular weight standards (BioVentures). The raw capillary electrophoresis data was processed using Attagraph software (Attagene).
For `CN(C)[C@@H]1C(=O)C(C(N)=O)=C(O)[C@@]2(O)C(=O)C3=C(O)c4c(O)cccc4[C@@](C)(O)[C@H]3[C@H](O)[C@@H]12`, the call was inactive.

`CCOC(=O)COc1cc(-c2nn(C)c(OC(F)F)c2Cl)c(F)cc1Cl`: the compound was called inactive.

As to `Cc1nn(-c2cc(NS(C)(=O)=O)c(Cl)cc2Cl)c(=O)n1C(F)F`, the compound was called inactive.

As to `O=C(O)c1cc(Oc2ccc(C(F)(F)F)cc2Cl)ccc1[N+](=O)[O-]`, the result was inactive.

As for `CCOC(=O)CC(SP(=O)(OC)OC)C(=O)OCC` (stereo not given), the result was inactive.

Turning to `CCCOCC(=Nc1ccc(Cl)cc1C(F)(F)F)n1ccnc1`, the compound was classed as inactive.

With `N#CSCSC#N`, the result was inactive.

On to `CN(C)NC(=O)CCC(=O)O`, for which the result was inactive.

With `CCCCOC(=O)[C@@H](C)Oc1ccc(Oc2ccc(C#N)cc2F)cc1`, the call was inactive.

With `Cc1ccn2nc(S(=O)(=O)Nc3c(F)cccc3F)nc2n1`, the call was inactive.

With `COc1cc(OC)nc(Sc2cccc(Cl)c2C(=O)O)n1`, the compound was classed as inactive.

Consider `C[Si](Cn1cncn1)(c1ccc(F)cc1)c1ccc(F)cc1`, for which the result was inactive.

As to `CCCCN(CC)c1c([N+](=O)[O-])cc(C(F)(F)F)cc1[N+](=O)[O-]`, the call was inactive.

Turning to `CCCCSP(=O)(SCCCC)SCCCC`, the compound was classed as inactive.

`CNC(=O)ON=C(SC)C(=O)N(C)C`: the call was inactive.

As to `CC(Oc1cccc(Cl)c1)C(=O)O` (stereo not given), the outcome was inactive.

`COP(=O)(OC)C(O)C(Cl)(Cl)Cl` (stereo not given): the compound was classed as inactive.

As for `CC[C@H](C)[C@H]1O[C@]2(C=C[C@@H]1C)C[C@@H]1C[C@@H](C/C=C(\C)[C@@H](O[C@H]3C[C@H](OC)[C@@H](O[C@H]4C[C@H](OC)[C@@H](NC)[C@H](C)O4)[C@H](C)O3)[C@@H](C)/C=C/C=C3\CO[C@@H]4[C@H](O)C(C)=C[C@@H](C(=O)O1)[C@]34O)O2`, the compound was classed as inactive.

Take `CNC(=O)ON=C(C)SC`: the compound was called inactive.

On to `CCCCOC(=O)c1ccccc1C(=O)O`, for which the result was inactive.

As to `C=C(C)[C@H]1Cc2c(ccc3c2O[C@@H]2COc4cc(OC)c(OC)cc4[C@@H]2C3=O)O1`, the compound was classed as inactive.

For `Cc1cc(C2CC2)nc(Nc2ccccc2)n1`, the compound was called inactive.

Consider `CSc1nc(NC(C)C)nc(NC(C)C)n1`, for which the result was inactive.

In the case of `CCOP(=S)(OCC)Oc1ccc2c(C)c(Cl)c(=O)oc2c1`, the call was inactive.

Take `CC(C)=CC1C(C(=O)OCN2C(=O)C3=C(CCCC3)C2=O)C1(C)C` (stereo not given): the compound was called inactive.

In the case of `CCCSP(=O)(OCC)Oc1ccc(Br)cc1Cl` (stereo not given), the outcome was inactive.

As to `Nc1nc(N)nc(NC2CC2)n1`, the compound was called inactive.

Take `CCC(=O)Nc1ccc(Cl)c(Cl)c1`: the compound was classed as inactive.

As to `CC1=NNC(=O)N(/N=C/c2cccnc2)C1`, the result was inactive.

In the case of `CC(C)N(C(=O)SCC(Cl)=C(Cl)Cl)C(C)C`, the result was inactive.

For `CC(=NC#N)N(C)Cc1ccc(Cl)nc1`, the outcome was inactive.

For `CON=C(C(=O)OC)c1ccccc1CON=C(C)c1cccc(C(F)(F)F)c1`, the compound was classed as inactive.

With `O=c1ccc(=O)[nH][nH]1`, the compound was classed as inactive.

As to `CNC(=O)Oc1cccc2c1OC(C)(C)O2`, the result was inactive.

As for `C#CCC1=C(C)C(OC(=O)C2C(C=C(C)C)C2(C)C)CC1=O` (stereo not given), the call was inactive.

Consider `O=[N+]([O-])c1cc(C(F)(F)F)c(Cl)c([N+](=O)[O-])c1Nc1ncc(C(F)(F)F)cc1Cl`, for which the compound was called inactive.

In the case of `COP(=O)(OC)SCn1c(=O)oc2cc(Cl)cnc21`, the compound was classed as inactive.

In the case of `CCOP(=S)(OCC)SCCSCC`, the result was inactive.

For `CN(C)C(=O)Nc1cccc(C(F)(F)F)c1`, the compound was classed as inactive.

`CCNc1nc(Cl)nc(NC(C)(C)C#N)n1`: the outcome was inactive.
